# Data: ChEMBL document CHEMBL1201862, “PubChem BioAssay data set” (2004)
# Hit rate of the full screen: of about 350,000 compounds, about 1,200 (0.34%) were called active. Another 3% or so got no clear call; they are omitted. The calls are words filed in the database; no cut-off is given here. The sample as a whole holds a higher share of actives than the screen did.
# Biological target: DNA repair nuclease/redox regulator APEX1 (Homo sapiens) (UniProt P27695)
# Assay: qHTS Assay for Inhibitors of the Human Apurinic/apyrimidinic Endonuclease 1 (APE1).
# Format: functional
# DNA repair nuclease/redox regulator APEX1 (Homo sapiens), sequence (P27695 whole entry): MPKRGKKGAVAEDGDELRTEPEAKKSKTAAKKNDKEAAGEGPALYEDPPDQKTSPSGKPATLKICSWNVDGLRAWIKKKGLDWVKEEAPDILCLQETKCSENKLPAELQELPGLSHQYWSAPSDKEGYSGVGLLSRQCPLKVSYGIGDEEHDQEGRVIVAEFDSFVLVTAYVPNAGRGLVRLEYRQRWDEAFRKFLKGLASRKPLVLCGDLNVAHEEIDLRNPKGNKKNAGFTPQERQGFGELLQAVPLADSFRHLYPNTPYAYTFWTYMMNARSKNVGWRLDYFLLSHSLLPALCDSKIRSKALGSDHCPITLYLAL
row,SMILES,Potency
1,O=C(O)c1cc(-c2ccc(F)cc2F)ccc1O,inactive
2,CC(=O)OCC(NC(=O)C(Cc1c[nH]c2ccccc12)NC(=O)OC(C)(C)C)C1OC(n2cc(C)c(=O)[nH]c2=O)C(OC(C)=O)C1OC(C)=O (stereo not drawn),inactive
3,O=C(Cn1c(=S)[nH]c2ccccc2c1=O)N1CCN(c2ccc(F)cc2)CC1,794 µM (active)
